Assay outcomes (PubChem)
An excerpt weighted towards active compounds, which were near 2.1% of everything screened.
NR2F2 inh = NR2F2 transcriptional activity inhibitors, primary screen, cell-based, luciferase reporter, HEK293T, luminescence. HEK293T NGFI-A luciferase reporter. COUP transcription factor 2 (Homo sapiens), P24468. AID 686940, 2013. inhibition, % at 8.6 µM. actives 0.7% (n = 370,000);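 active = inhibition above a per-plate cutoff, mean inhibition of test wells between control levels plus 3 SD, cut at about 38% in these data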;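 note: cells cotransfected with COUP-TFII expression vector driving the NGFI-A reporter; 0% = median of COUP-TF2 test wells and 100% = reporter-only cells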
Target sequence (P24468 whole entry, looked up): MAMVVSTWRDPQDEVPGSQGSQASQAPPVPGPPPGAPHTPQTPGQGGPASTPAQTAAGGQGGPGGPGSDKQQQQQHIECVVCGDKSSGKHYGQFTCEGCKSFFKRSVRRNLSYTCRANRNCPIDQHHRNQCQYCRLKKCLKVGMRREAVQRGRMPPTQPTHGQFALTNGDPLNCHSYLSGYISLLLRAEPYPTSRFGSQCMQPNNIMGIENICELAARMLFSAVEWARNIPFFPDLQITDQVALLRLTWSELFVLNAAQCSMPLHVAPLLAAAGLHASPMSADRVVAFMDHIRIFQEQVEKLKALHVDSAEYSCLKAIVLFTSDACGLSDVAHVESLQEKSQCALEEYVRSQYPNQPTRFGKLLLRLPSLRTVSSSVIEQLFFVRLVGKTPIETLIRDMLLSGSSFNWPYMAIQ
Env fusion inh = inhibitors of HIV-1 Env-driven cell-cell fusion, primary screen, HeLa-JRFL effector, CEM21 target cells, luciferase; inhibition, % at 12.3 µM; actives 1.1% (n = 360,000);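 active = mean replicate inhibition score of at least 50 and every replicate individually at or above 50; inconclusive = only one of the two criteria met; inactive = mean below 50 and not all replicates reaching 50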;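 note: 0% = plate neutral controls and 100% = maraviroc near 300 nM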
aDG glyco act = activators of alpha-DG glycosylation, primary screen, uHTS, Pro5-aDG cells, AlphaScreen | alpha-DG glycosylation AlphaScreen (IIH6); 0% Pro5, 100% B10-LARGE cell signal | activation, % at 10 µM | actives 0.22% (n = 360,000) | AID 624168, 2012;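 active = activation of at least 8% versus controls, or a plate z-score of at least 8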;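 note: Pro5 are CHO cells carrying HIG-tagged alpha-DG that lacks glycosylation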
Gli-Sufu antag = Gli-Sufu pathway antagonists, primary screen, luciferase luminescence, Sufu-KO-LIGHT cells, uHTS. Sufu-KO-LIGHT fibroblasts, Gli luciferase reporter luminescence. inhibition, % at 5 µM. actives 0.74% (n = 340,000). AID 588413, 2011;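 active = inhibition above about 55%, limit read from the data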;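 note: 0% = DMSO-treated cells and 100% = wells with medium but no cells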
GalR3 antag = GalR3 antagonists in HEK293 cells, primary screen, cell-based, fluorescence readout. inhibition, % at 3 µM. actives 0.44% (n = 360,000). HEK293 GalR3-CNG cAMP membrane potential fluorescence; galR3 body fused to GalR1 C-terminus. AID 651719, 2012. Galanin receptor type 3 (Homo sapiens), O60755;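 active = inhibition above the screen-wide average plus 3 SD, cut at about 13% in these data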;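 note: forskolin and galanin both at EC90 stimulate the cells; cAMP rise reported by CNG channel membrane potential dye signal; 0% = forskolin plus galanin with DMSO and 100% = forskolin alone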
An asterisk follows results filed as active; [ ] = another dose, or the depositor's remark.

Results for O=[N+]([O-])c1ccc2c(c1)CCO[C@@]21O[C@H](CCO)C[C@H](O)[C@H]1O ?
NR2F2 inh: 3; Env fusion inh: -84; GalR3 antag: -4

What do the screens show for `O=C(NCCc1cn2ccccc2n1)c1ccccc1F`?
NR2F2 inh: -1; aDG glyco act: 0; Gli-Sufu antag: -8; GalR3 antag: -5

Results for CCCCSc1nnc(CCCCCNC(=O)OC(C)(C)C)o1 ?
NR2F2 inh: 17; Env fusion inh: 55*; aDG glyco act: 0; Gli-Sufu antag: 1; GalR3 antag: -4

Results for COc1ccc(NC(=O)C2CCN(c3cc(-c4ccccc4)nc4ncnn34)CC2)cc1OC ?
NR2F2 inh: 10; Env fusion inh: 60*; aDG glyco act: 1; Gli-Sufu antag: 9; GalR3 antag: -6

How did O=C(Nc1ccc(Cl)cc1)C1CCCN(C2=NS(=O)(=O)c3ccccc32)C1 (stereo not given) do in these assays?
NR2F2 inh: -18; Env fusion inh: 70*; aDG glyco act: 0; Gli-Sufu antag: 1; GalR3 antag: -3

How did COn1c(SCc2ccc(C)cc2C)nc2ccccc2c1=O do in these assays?
NR2F2 inh: 3; Env fusion inh: 57*; aDG glyco act: 0; Gli-Sufu antag: 7; GalR3 antag: -6

How did Cc1noc(C)c1NC(=O)N[C@@H]1CC[C@@H](CC(=O)N2CCCCC2)O[C@H]1CO do in these assays?
Env fusion inh: -1[16.7 µM]

What do the screens show for `COc1ccc(S(=O)(=O)Nc2ccc3c(c2)C(=O)N([C@H](C)CO)C[C@@H](C)[C@@H](CN(C)C(=O)Nc2cccc4ccccc24)OCCCC[C@@H](C)O3)cc1`?
Env fusion inh: 27[16.7 µM]

How did O=C(C[C@H]1C=C[C@H](NS(=O)(=O)c2ccccc2)[C@@H](CO)O1)NCc1ccncn1 do in these assays?
Env fusion inh: 17[16.7 µM]

Results for CCc1ccc(NC(=O)CSCc2nc(N)nc(Nc3ccccc3CC)n2)cc1 ?
NR2F2 inh: 0; Env fusion inh: 61*; aDG glyco act: 0; Gli-Sufu antag: -3; GalR3 antag: 1

Results for C[C@H](CO)N1C[C@H](C)[C@@H](CN(C)Cc2ccc(C(F)(F)F)cc2)Oc2ccc(NS(=O)(=O)c3ccc(Cl)cc3)cc2CC1=O ?
Env fusion inh: 69*[16.7 µM]

How did CO[C@@H]1CN(C)C(=O)c2cc(NC(=O)Nc3cc(F)ccc3F)ccc2OC[C@@H](C)N(C)C[C@@H]1C do in these assays?
Env fusion inh: 1[16.7 µM]

How did O=C1c2cccc3cccc(c23)C(=O)N1Cc1cccnc1 do in these assays?
NR2F2 inh: 14; Env fusion inh: 7; aDG glyco act: 0; Gli-Sufu antag: 6; GalR3 antag: -2

How did CCOC(=O)c1ccc(-n2[nH]c(-c3ccccc3)cc2=O)cc1 do in these assays?
NR2F2 inh: 15; Env fusion inh: 58*; aDG glyco act: 0; Gli-Sufu antag: -7; GalR3 antag: -3

What do the screens show for `O=S(=O)(c1ccc2c(c1)OCCO2)N1CCN(S(=O)(=O)c2c(F)cccc2F)CC1`?
NR2F2 inh: -7

How did CCOc1ccc(C(=O)Nc2ccccc2N2CCOCC2)cc1 do in these assays?
NR2F2 inh: 13; aDG glyco act: 0; Gli-Sufu antag: 0; GalR3 antag: -1

What do the screens show for `CO[C@@H]1CN(C)C(=O)c2ccc(NS(=O)(=O)C3CCCCC3)cc2OC[C@H](C)NC[C@H]1C`?
Env fusion inh: 3[16.7 µM]

Results for C[C@@H]1CCCCO[C@H](CN(C)S(=O)(=O)c2cn(C)cn2)[C@@H](C)CN([C@H](C)CO)C(=O)c2cc(NC(=O)Nc3ccc(C(F)(F)F)cc3)ccc2O1 ?
Env fusion inh: -2[16.7 µM]

How did COc1cc2oc(=O)cc(-c3ccc(-c4ccc(OC(F)(F)F)cc4)cc3)c2c(OC)c1OC do in these assays?
NR2F2 inh: 8; Env fusion inh: -2; aDG glyco act: 0; Gli-Sufu antag: 7; GalR3 antag: -3

How did CCOC(=O)Cn1c2c(c(=N)c3ccccc31)CCC2 do in these assays?
NR2F2 inh: 10; aDG glyco act: 0; Gli-Sufu antag: 17; GalR3 antag: -3

How did C[C@@H]1CCCCO[C@@H](CN(C)Cc2ccc(C(F)(F)F)cc2)[C@H](C)CN([C@H](C)CO)C(=O)c2cc(NC(=O)Nc3ccc(C(F)(F)F)cc3)ccc2O1 do in these assays?
Env fusion inh: 70*[16.7 µM]

Results for CCOC(=O)c1cccc(NC(=O)CSc2nc3cccnc3n2C)c1 ?
NR2F2 inh: 36; Env fusion inh: 62*; aDG glyco act: 2; Gli-Sufu antag: 3; GalR3 antag: -5

How did C[C@H](CO)N1C[C@H](C)[C@H](CN(C)S(=O)(=O)c2ccc(F)cc2)Oc2ccc(NC(=O)Nc3cccc4ccccc34)cc2CC1=O do in these assays?
Env fusion inh: 83*[16.7 µM]

How did Cc1ccccc1S(=O)(=O)N1C[C@H](O)COC[C@@H]2O[C@H](CC(=O)N3CCN(C)CC3)CC[C@H]21 do in these assays?
Env fusion inh: -5[16.7 µM]

How did Cc1ccc(-n2nnnc2SCC(=O)c2c(N)n(CC(C)C)c(=O)n(C)c2=O)cc1 do in these assays?
NR2F2 inh: 5; Env fusion inh: 59*; aDG glyco act: 0; Gli-Sufu antag: 5; GalR3 antag: 10

How did CC(C)C#Cc1ccc2c(c1)O[C@@H](CN(C)C(=O)C1CCCCC1)[C@H](C)CN([C@H](C)CO)S2(=O)=O do in these assays?
Env fusion inh: 58*[16.7 µM]

What do the screens show for `C[C@@H]1CCCCO[C@H](CN(C)C(=O)NC2CCCCC2)[C@H](C)CN([C@@H](C)CO)C(=O)c2cc(NS(=O)(=O)c3ccccc3)ccc2O1`?
Env fusion inh: 5[16.7 µM]

Results for Nn1nnc2ccccc21 ?
NR2F2 inh: -14; Env fusion inh: 94*; aDG glyco act: 0; Gli-Sufu antag: -8

What do the screens show for `CCOC(=O)c1sc2ncnc(N3CCN(CC)CC3)c2c1C`?
NR2F2 inh: -3; Env fusion inh: 8; aDG glyco act: 0; Gli-Sufu antag: 9; GalR3 antag: -2
